Source: PubChem BioAssay (National Center for Advancing Translational Sciences (NCATS))
Tb PFK block – qHTS Assay to Find Inhibitors of T. brucei phosphofructokinase; ATP-dependent 6-phosphofructokinase (Trypanosoma brucei brucei), O15648; T. brucei PFK, ADP-Glo luminescence; Potency, µM (doses to about 57.5 µM), without a hit: at the highest dose activity, negative = inhibition, actives largely listed as inhibitors; hit rate 0.17% among 330,000; AID 485367, 2010;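 also: 0% = uninhibited 1x PFK enzyme wells and -100% = no-enzyme wells; nearly all actives have a fitted effect of over 60% in size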
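In TEA buffer at pH 8.0 with 5 mM MgCl2, enzyme (1.25 nM) converted F6P (0.5 mM) and ATP (0.1 mM) for 45 min at room temperature. ADP product was read by luciferase luminescence.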
TDP1 inh – qHTS Assay for Inhibitors of Tyrosyl-DNA Phosphodiesterase (TDP1) | AID 485290, 2010 | hit rate 0.28% among 350,000 | Tyrosyl-DNA phosphodiesterase 1 (Homo sapiens), Q9NUW8 | Potency, µM (highest dose often 130 µM), inactives show top-dose activity change, negative = inhibition, usual class: inhibitors | recombinant TDP1, AlphaScreen DNA substrate cleavage; also: % is scaled to controls: 0 for no effect and ±100 for the full control effect; nearly all actives have a fitted effect of over 40% in size
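Enzyme-compound mixtures sat 15 min at room temperature, followed by a 5 min reaction with 15 nM final substrate and 10 min with AlphaScreen beads. Recombinant human Tdp1 was used at 1 nM final.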
Pin1 inh – qHTS Assay to Find Inhibitors of Pin1; Potency, µM (highest dose often 115 µM), inactives show top-dose activity, negative = inhibition, usual class: inhibitors; Pin1 FP peptide displacement, HiFluor488, 10 min; AID 504891, 2011; hit rate 0.009% among 390,000; active = well fitted inhibition curve with a large enough effect in the polarisation, with a control signal flat, not every such curve was filed as active; inconclusive = small, poorly fitted or top-dose-only effect, or effect the other way, or a change in a side signal; inactive = no such curve, though single readings can be large or run the other way; the % refers to the polarisation; also: % is scaled to controls: 0 for no effect and ±100 for the full control effect
VDR inh – Inhibitors of the vitamin D receptor (VDR): qHTS; Vitamin D3 receptor (Homo sapiens), P11473; VDR-SRC2-3 peptide fluorescence polarization, 2 h; Potency, µM, for the others: max response, negative = inhibition, usual class: inhibitors; hit rate 0.93% among 400,000; AID 504847, 2011; also: % is scaled to controls: 0 for no effect and ±100 for the full control effect
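Two reagent solutions held at 4 deg C in the dark were dispensed, compounds pinned at 23 nl, and the mixture incubated 2 h at room temperature. Read-out: fluorescence polarization of VDR–SRC2-3 peptide binding.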
PLK1 PBD inh – qHTS for Inhibitors of PLK1-PDB (polo-like kinase 1 - polo-box domain): Primary Screen. Serine/threonine-protein kinase PLK1 (Homo sapiens), P53350. Plk1 PBD binding of FITC phosphopeptide, fluorescence polarization. Potency, µM, for the others: max response, negative = inhibition, usual class: inhibitors. hit rate 2.8% among 360,000. AID 720504, 2013; also: series mostly up to about 57 µM; % is scaled to controls: 0 for no effect and ±100 for the full control effect; nearly all actives have a fitted effect of over 65% in size
Target sequence (P53350 whole entry, looked up, the tested form may be a part): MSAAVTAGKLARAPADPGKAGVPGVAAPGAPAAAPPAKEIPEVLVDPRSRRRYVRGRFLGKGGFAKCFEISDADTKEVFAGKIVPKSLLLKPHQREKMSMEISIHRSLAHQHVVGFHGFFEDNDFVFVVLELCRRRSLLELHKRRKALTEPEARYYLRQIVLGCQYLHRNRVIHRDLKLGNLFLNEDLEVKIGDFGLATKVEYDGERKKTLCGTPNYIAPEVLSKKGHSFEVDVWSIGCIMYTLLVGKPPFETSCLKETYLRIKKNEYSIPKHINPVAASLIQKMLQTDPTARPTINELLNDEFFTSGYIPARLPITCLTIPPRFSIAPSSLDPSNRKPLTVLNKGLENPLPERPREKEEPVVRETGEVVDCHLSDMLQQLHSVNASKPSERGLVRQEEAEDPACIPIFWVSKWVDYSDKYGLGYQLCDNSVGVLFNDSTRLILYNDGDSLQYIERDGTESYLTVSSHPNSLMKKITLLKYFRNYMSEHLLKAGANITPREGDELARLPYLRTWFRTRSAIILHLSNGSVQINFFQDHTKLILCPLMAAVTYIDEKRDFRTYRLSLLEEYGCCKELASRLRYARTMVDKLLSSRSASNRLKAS
S-ASM inh – Inhibitors of Secretory Acid Sphingomyelinase (S-ASM): qHTS. Sphingomyelin phosphodiesterase (Homo sapiens), P17405. placental ASM, HMU-PC fluorogenic substrate, 60 min. Potency, µM (series often up to 57.5 µM), for inactives: at the highest dose activity change, negative = inhibition, hits mostly inhibitors. hit rate 0.006% among 340,000. AID 504937, 2011
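Steps: dispense placental human ASM, pin compound, wait 10 min at room temperature, add HMU-PC0 substrate at 9 uM final, incubate 60 min at 37 °C, add stop solution raising pH to 10, read fluorescence.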
* marks the source's active call; other numbers are inactive results; ! = a repeat was not active; [ ] = remark or other dose. Shown are actives, neighbours in structure and some others; about 3.1% of the full set was active somewhere. Unless noted, calls follow the shape of the dose curve; as a rule, active = well fitted curve in the direction sought with a large enough effect; inconclusive = small, poorly fitted or top-dose-only effect, or another doubt; inactive = no such curve, though single readings can be large; an effect the other way counts as inactive or inconclusive. Potency is read from the fitted curve at half-maximal effect.

Screening CCOC(=O)c1ccccc1NC(=O)Cn1cc(C(=O)c2cccc(OC)c2)c(=O)c2ccc(C)nc21 returned TDP1 inh 7.9%, Pin1 inh 75.0% and VDR inh 4.0%.
`CCCC(=O)N(c1ccc2oc(=O)sc2c1)S(=O)(=O)c1ccccc1` gave Tb PFK block 4.9%, TDP1 inh 12.4%, Pin1 inh -4.6%, VDR inh inconclusive, PLK1 PBD inh -17.6% and S-ASM inh 0.9%.
Cc1noc(C)c1-c1cc(Nc2ccc(F)cc2)ncn1 was read as TDP1 inh 7.3%[56.1 µM] and VDR inh 0.7%.
`COc1cc(OC)c(OC)cc1/C=N/n1c(COc2ccccc2)n[nH]c1=S` gave Tb PFK block -8.7%, Pin1 inh -8.1%, VDR inh -24.3%, PLK1 PBD inh 26.7µM* and S-ASM inh 27.0%.
Screening O=C(O)c1cc(-c2ccco2)nc2ccc(Br)cc12 returned Tb PFK block -0.1%, TDP1 inh 7.9%, Pin1 inh -4.1%, VDR inh 20µM*!, PLK1 PBD inh 4.23µM*! and S-ASM inh 2.3%.
Screening CC(C)Cc1c2c([nH]c(=S)c1C#N)CCCC2 returned Tb PFK block -9.3%, TDP1 inh 5.1%, Pin1 inh 0.3%, VDR inh inconclusive, PLK1 PBD inh 26.7µM* and S-ASM inh 4.4%.
For CSc1nc(Oc2cccc(C(F)(F)F)c2)cc(C(F)(F)F)n1 the results were Tb PFK block 1.7%, TDP1 inh 2.1%, Pin1 inh -0.4%, VDR inh -23.0%, PLK1 PBD inh 26.7µM* and S-ASM inh -0.1%.
Screening Cc1ccccc1C1=C/C(=C(\SS/C(C(=O)c2ccc(OCC(=O)O)c(Cl)c2Cl)=C2\C=C(c3ccccc3C)SS2)C(=O)c2ccc(OCC(=O)O)c(Cl)c2Cl)SS1 returned VDR inh 39.8µM*, PLK1 PBD inh 16.8µM* and S-ASM inh -27.2%.
For CCOC(=O)c1ccn(-c2nc(-c3cccc(OC)c3)cc(C(F)(F)F)n2)n1 the results were TDP1 inh -1.8%, Pin1 inh inconclusive and VDR inh -12.3%.
For COc1cc(-c2nn3c(-c4cc(-c5ccccc5)n[nH]4)nnc3s2)cc(OC)c1OC the results were TDP1 inh 1.2%, Pin1 inh inconclusive and VDR inh -13.4%.
`CC(OCCN1CCCC1)(c1ccc(F)cc1)c1ccc(F)cc1` gave Tb PFK block -4.1%, TDP1 inh -2.6%, Pin1 inh -11.5%, VDR inh inconclusive, PLK1 PBD inh 29.9µM* and S-ASM inh -1.1%.
For CC1CCc2c(sc(NC(=O)c3nc4ncccn4n3)c2C#N)C1 (stereo not drawn) the results were Tb PFK block inconclusive, Pin1 inh 1.7%, VDR inh inconclusive, PLK1 PBD inh 4.74µM* and S-ASM inh -0.2%.
For O=C(/C=C/c1cccs1)Nc1scc(-c2ccccc2)c1C(=O)O the results were Tb PFK block inconclusive, TDP1 inh 31.6µM*, Pin1 inh inconclusive, VDR inh -6.8%, PLK1 PBD inh inconclusive and S-ASM inh -1.1%.
Screening O=C1NN(c2ccc(Cl)cc2)C(=O)/C1=C\c1ccc(-c2cccc(C(=O)O)c2)o1 returned Tb PFK block -8.1%, Pin1 inh inconclusive, VDR inh inconclusive, PLK1 PBD inh 23.8µM* and S-ASM inh -1.0%.
`CN(Cc1ccco1)c1ccnc(-c2ccccc2C(F)(F)F)n1` gave VDR inh 44.7µM*.
Screening Cc1ccc(C(=O)N2CCN(c3ccccn3)CC2)cc1 returned Tb PFK block -4.9%, TDP1 inh -2.7%, Pin1 inh 0.5%, VDR inh -11.3%, PLK1 PBD inh -7.8% and S-ASM inh -1.8%.
Screening COc1ccc(C(=O)Nc2nc3ccccc3s2)cc1OC returned Tb PFK block -6.3%, TDP1 inh 5.6%, Pin1 inh 4.1%, VDR inh 0.7%, PLK1 PBD inh 4.1% and S-ASM inh -0.6%.
COc1ccc(N(CC(=O)NCC(C)C)S(=O)(=O)c2ccccc2)cc1 was read as Tb PFK block -5.9%, TDP1 inh -3.6%, Pin1 inh -4.4%, VDR inh inconclusive, PLK1 PBD inh 18.9µM* and S-ASM inh -6.6%.
`NC(=O)c1c(NC(=S)Nc2ccc(F)cc2)sc2c1CCCC2` gave Tb PFK block 0.2%, TDP1 inh 3.0%, Pin1 inh -1.8%, VDR inh -18.6%, PLK1 PBD inh inconclusive and S-ASM inh -3.8%.
Screening COCCN(CCOC)c1nc(C)nc2c1nc(-c1ccccc1)n2CCN(C)C returned TDP1 inh -0.9%.
Cc1ccc(S(=O)(=O)N(C)C)cc1NC(=O)COC(=O)Cc1ccccc1F was read as Tb PFK block 1.9%, TDP1 inh 3.6%, Pin1 inh 0.6%, VDR inh 11.2%, PLK1 PBD inh 1.0% and S-ASM inh -0.6%.
O=C(C1CC1)N(Cc1nc2ccccc2c(=O)[nH]1)Cc1cccs1 was read as Tb PFK block -2.4%, TDP1 inh -1.9%, Pin1 inh -11.0%, VDR inh inconclusive, PLK1 PBD inh 15µM* and S-ASM inh 1.0%.
`COc1ccc(CCN2C(=O)C3C4CC(C5C(C(N)=O)=NOC45)C3C2=O)cc1OC` (stereo not drawn) gave Tb PFK block inconclusive, TDP1 inh 12.6µM*, Pin1 inh 1.4%, VDR inh 7.0%, PLK1 PBD inh -10.4% and S-ASM inh -0.2%.
Screening COCCNC(=O)c1ccccc1NC(=O)c1nsc2ccccc12 returned TDP1 inh 2.7%, Pin1 inh 5.3% and VDR inh -4.9%.
For CCCNC(=O)N1CCCN(S(=O)(=O)c2ccc3c(ccn3CC)c2)CC1 the results were TDP1 inh 4.1%, Pin1 inh -11.0% and VDR inh 1.6%.
